Reference: PubChem BioAssay (NCATS)
“And” between values parts separate entries of the source, which are not always exact repeats. Equal values may be shown once. Inconclusive results are not listed. The source made the active and inactive calls. Unless noted, the call rests on the fitted dose curve; in most records, active means well fitted curve in either direction with a large enough effect (not every such curve was filed as active); inconclusive means small, poorly fitted or top-dose-only effect, or another doubt; inactive means flat fitted curve, though single readings scatter.

Assays:
[1] = AP1 Signaling Pathway (AID 357);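 further: ME-180 reporter cells stimulated with EGF at its EC50 level; on the % scale 0 is the no-effect control and ±100 the full control effect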
How it was run: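 Read-out was the 460nm/530nm emission ratio (excitation 405nm) after CCF4 loading for 2.5 hours at room temperature. Cells carried an AP-1-driven beta-lactamase reporter, were stimulated with EC50 EGF plus compound for 5 hours, and AC50 values came from titrations.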

[2] = target: Cytochrome P450 1A2 (Homo sapiens) (UniProt P05177); assay: p450-cyp1a2 (AID 410; calls by dose curve; further: potency means the concentration at half of the fitted maximal effect;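 on activity change, negative = inhibition: -100% = full effect of reference inhibitor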)
How it was run: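 O-Demethylation of luciferin 6' methyl ether by human CYP1A2 is monitored as luciferase luminescence. Substrate sits at Km (100uM); enzyme is 20nM. Values are scaled to 57 uM furafylline as maximal inhibition.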

[3] = NFAT Signaling Pathway (AID 444); settings: Jurkat NFAT-bla M1, carbachol, beta-lactamase ratio, 5 h;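 further: carbachol stimulus at about its EC50 of 1 µM final; on the % scale 0 is the no-effect control and ±100 the full control effect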
How it was run: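 Jurkat cells with NFAT-driven β-lactamase reporter and co-expressed M1 receptor, stimulated with carbachol (final 1 uM, ~EC50), compound titration, 5 h at 37 °C. CCF4 loaded 1 h at RT; 460/530 nm ratio gave %activity and AC50.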

[4] = target: Glucocorticoid receptor (Homo sapiens) (UniProt P04150); assay: GR-GFP Redistribution (AID 450;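 active means compounds whose dose series gives a full or clear partial fitted curve of increased nuclear translocation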; further: potency means the concentration at half of the fitted maximal effect); settings: U2OS GR-GFP nuclear translocation, laser cytometry, 2 h
[5] = target: Glucocorticoid receptor (Homo sapiens) (UniProt P04150); assay: GR-EFC Redistribution (AID 451; calls by dose curve; further: potency means the concentration at half of the fitted maximal effect); settings: CHO-K1 GR-EFC translocation, beta-gal luminescence, 2 h
How it was run: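 CHO-K1 cells expressing nuclear EA and GR-ED fragments of b-gal; compounds titrated up to 46 uM final, 2 h at 37 C. GR nuclear translocation read as complemented b-gal luminescence after 1 h RT detection.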

[6] = target: Mitogen-activated protein kinase 10 (Mus musculus) (UniProt Q61831); assay: JNK3 AlphaScreen Assay (AID 530);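 further: kinase came from lysate of stimulated human HepG2 cells; signal reports phosphorylation of biotinylated GST-cJun 1-79 at Ser73 with 10 µM ATP; on the % scale 0 is the no-effect control and ±100 the full control effect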
How it was run: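 Activity was read by AlphaScreen after JNK3-containing HepG2 lysate (cytokine pre-activated) phosphorylated biotinylated GST-cJun with 10 uM ATP at room temperature. Phospho-Ser73 cJun antibody with Protein-A acceptor beads provided detection.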

[7] = Stat Signaling Pathway (AID 446);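 further: ME-180 cervical cancer cells given 40 pM IL-6 alongside compound; SIE-controlled beta-lactamase reporter measured as 460/530 nm FRET emission ratio; on the % scale 0 is the no-effect control and ±100 the full control effect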
How it was run: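 FRET read-out (405 nm excitation, 460/530 nm emission) of a beta-lactamase reporter under a STAT-inducible element in ME-180 cervical carcinoma cells. Cells with compound receive 40 pM IL-6 for 5 h. Values are normalised to AC90 stimulation and AC90 JAK-inhibitor controls.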

[8] = Cell Viability - BJ (AID 421; calls by dose curve;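 further: potency means the concentration at half of the fitted maximal effect; cells exposed to compound for 40 hours at 37 °C before readout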); settings: BJ fibroblast viability, qHTS
How it was run: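 Cytotoxicity as drop in intracellular ATP (CellTiter-Glo, 20 min RT) after 40 hr compound exposure of BJ fibroblasts at 37 °C. Titrations scaled between DMSO and 100 uM tamoxifen, Hill-fitted for AC50.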

[9] = Cell Viability - Jurkat (AID 426;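 active means dose-dependent loss of cell ATP signal giving a full or clear fitted curve, ranked by lower potency value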;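 further: potency means the concentration at half of the fitted maximal effect; cells exposed to compound for 40 hours at 37 °C before ATP read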); settings: qHTS
How it was run: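 Cells of the human T-cell leukemia line Jurkat (E6-1) are seeded at 5000 per well, treated with compound across a concentration range for 40 hours at 37 °C, then lysed with CellTiter-Glo; luminescence reports ATP.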

[10] = Cell Viability - HepG2 (AID 433; calls by dose curve;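 further: potency means the concentration at half of the fitted maximal effect; potency for ATP loss meaning cytotoxicity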); settings: qHTS
How it was run: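 Cytotoxicity is scored as loss of intracellular ATP in HepG2 cells exposed to compounds for 40 h. Concentration-response curves, normalized to DMSO and 100 uM tamoxifen, give AC50 values.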

[11] = Cell Viability - MRC5 (AID 434; calls by dose curve;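 further: potency means the concentration at half of the fitted maximal effect; potency reflects cytotoxicity seen as loss of intracellular ATP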); settings: MRC5 lung fibroblast viability, qHTS
How it was run: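 ATP luminescence read-out (CellTiter-Glo, 20 min RT) after 40 hr, 37 °C compound exposure of 1500 MRC5 cells/well. Data normalized to DMSO (basal) and 100 uM tamoxifen (100% inhibition); AC50 from standard Hill equation.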

[12] = Cell Viability - SK-N-SH (AID 435; calls by dose curve;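 further: potency means the concentration at half of the fitted maximal effect; compound exposure lasted 40 h at 37 °C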); settings: SK-N-SH neuroblastoma cell viability qHTS
How it was run: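 Cells seeded at 1500 per well and incubated 5 hr at 37 °C. Compound added, then 40 hr at 37 °C. CellTiter-Glo added, 20 min at room temperature, luminescence read.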

[13] = Cell Viability - N2a (AID 540; active means well fitted curve in the direction sought with a large enough effect; an effect the other way counts as inactive or inconclusive;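 further: cells exposed to compound for 40 h at 37 °C; plate controls were DMSO alone for no effect and tamoxifen control for full effect; nearly all actives have a fitted effect of over 45% in size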)
How it was run: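 Cytotoxicity was scored as loss of cellular ATP in N2a cells, a mouse neuroblastoma line. Compounds are applied in a qHTS concentration series for 40 hr at 37 °C.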

[14] = Cell Viability - NIH 3T3 (AID 541; active means well fitted curve in the direction sought with a large enough effect; an effect the other way counts as inactive or inconclusive;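 further: plate controls were DMSO alone for no effect and tamoxifen positive control for full effect; nearly all actives have a fitted effect of over 25% in size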); settings: NIH 3T3 cell viability, qHTS; activity change, negative = cytotoxicity: at 92.2 µM (top of the series)
How it was run: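 Cells seeded at 1000/well, rested 5 hr at 37 °C, then dosed and incubated 40 hr at 37 °C. CellTiter-Glo added, 20 min room temperature, luminescence read. AC50 by Hill fit.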

[15] = Cell Viability - HUV-EC-C (AID 542; active means well fitted curve in the direction sought with a large enough effect; an effect the other way counts as inactive or inconclusive; further: on the % scale 0 is the no-effect control and ±100 the full control effect; nearly all actives have a fitted effect of over 35% in size)
How it was run: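 Cells were seeded at 1000 per well and incubated 5 hr at 37 °C before compound addition. After 40 hr at 37 °C, CellTiter-Glo reagent was added for 20 min and luminescence read. AC50 values came from Hill-equation modelling.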

[16] = Cell Viability - H-4-II-E (AID 543; active means well fitted curve in the direction sought with a large enough effect; an effect the other way counts as inactive or inconclusive; further: on the % scale 0 is the no-effect control and ±100 the full control effect; nearly all actives have a fitted effect of over 35% in size)
How it was run: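 Cells seeded at 1500 per well and rested 5 hr; compounds added; 40 hr incubation at 37 °C; CellTiter-Glo added, 20 min at room temperature; luminescence read. Hill-equation fits gave AC50.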

[17] = Cell Viability - SH-SY5Y (AID 544; active means well fitted curve in the direction sought with a large enough effect; an effect the other way counts as inactive or inconclusive;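 further: 0% = DMSO alone and -100% = 100 µM tamoxifen; nearly all actives have a fitted effect of over 55% in size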); settings: SH-SY5Y neuroblastoma cell viability; viability change, negative = cytotoxic: at 92.2 µM (top of the series)
How it was run: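 Cells were plated at 1500 per well and allowed 5 hr at 37 °C. Compounds were added across a concentration range and incubated 40 hr at 37 °C. CellTiter-Glo was added for 20 min at room temperature before luminescence reading.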

[18] = Cell Viability - Mesenchymal (AID 546; active means well fitted curve in the direction sought with a large enough effect; an effect the other way counts as inactive or inconclusive;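 further: cells exposed to compound for 40 hours before reading; 0% = DMSO only and -100% = 100 µM tamoxifen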)
How it was run: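 Human renal mesenchymal cells (glomerulus-derived), 1000 cells/well, 5 hr 37 °C pre-incubation; compound 40 hr, 37 °C; CellTiter-Glo, 20 min RT; luminescence; AC50 via Hill equation.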

[19] = Cellular Toxicity (caspase-3) HepG2 (AID 654; active means well fitted curve in the direction sought with a large enough effect; an effect the other way counts as inactive or inconclusive;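 further: cells exposed to compound for 16 hours before reading; 0% = DMSO alone and 100% = caspase signal from 100 µM tamoxifen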)
How it was run: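 Caspase 3/7 activation in HepG2 is measured as rising luminescence after a 16 hr treatment at 37 °C. Values are scaled between DMSO basal and 100 uM tamoxifen, and AC50 is fitted with the Hill equation.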

[20] = at 17.2 µM (top of the series) unless noted

Chain of Cytochrome P450 1A2 (Homo sapiens) (P05177 whole entry, looked up): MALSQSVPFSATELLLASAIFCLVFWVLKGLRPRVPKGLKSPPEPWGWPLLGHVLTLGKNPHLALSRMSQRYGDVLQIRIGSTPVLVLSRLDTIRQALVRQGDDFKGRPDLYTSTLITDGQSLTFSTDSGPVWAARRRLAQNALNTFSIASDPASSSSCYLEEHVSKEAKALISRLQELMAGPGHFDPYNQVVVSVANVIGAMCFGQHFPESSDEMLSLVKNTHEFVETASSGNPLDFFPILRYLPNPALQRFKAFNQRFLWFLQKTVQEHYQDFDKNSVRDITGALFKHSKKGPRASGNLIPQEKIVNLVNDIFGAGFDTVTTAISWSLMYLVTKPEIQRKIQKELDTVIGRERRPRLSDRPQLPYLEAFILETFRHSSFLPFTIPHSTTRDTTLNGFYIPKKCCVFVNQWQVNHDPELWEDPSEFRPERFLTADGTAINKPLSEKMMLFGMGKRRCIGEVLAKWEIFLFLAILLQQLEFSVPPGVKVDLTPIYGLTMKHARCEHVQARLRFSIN
Chain of Glucocorticoid receptor (Homo sapiens) (P04150 whole entry, looked up, the tested form may be a part): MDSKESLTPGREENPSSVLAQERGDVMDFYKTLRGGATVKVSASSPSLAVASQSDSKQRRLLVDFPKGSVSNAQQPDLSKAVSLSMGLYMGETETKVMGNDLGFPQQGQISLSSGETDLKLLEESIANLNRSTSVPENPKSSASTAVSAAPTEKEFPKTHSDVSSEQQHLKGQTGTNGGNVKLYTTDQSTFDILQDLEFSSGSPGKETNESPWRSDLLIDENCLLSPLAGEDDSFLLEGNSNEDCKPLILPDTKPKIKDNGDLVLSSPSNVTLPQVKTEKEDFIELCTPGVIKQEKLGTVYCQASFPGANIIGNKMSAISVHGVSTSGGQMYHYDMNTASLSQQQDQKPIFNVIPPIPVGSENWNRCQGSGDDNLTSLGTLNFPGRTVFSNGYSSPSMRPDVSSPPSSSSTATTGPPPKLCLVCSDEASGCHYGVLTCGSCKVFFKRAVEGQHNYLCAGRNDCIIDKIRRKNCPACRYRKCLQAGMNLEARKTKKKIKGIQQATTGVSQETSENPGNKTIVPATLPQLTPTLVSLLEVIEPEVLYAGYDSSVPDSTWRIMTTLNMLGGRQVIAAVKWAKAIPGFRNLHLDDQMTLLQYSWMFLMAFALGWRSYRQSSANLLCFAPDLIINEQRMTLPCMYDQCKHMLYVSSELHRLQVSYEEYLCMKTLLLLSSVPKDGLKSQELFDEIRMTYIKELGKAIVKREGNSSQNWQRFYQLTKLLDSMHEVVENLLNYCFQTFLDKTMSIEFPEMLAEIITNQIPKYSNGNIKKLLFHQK

O=C1C(CCS(=O)c2ccccc2)C(=O)N(c2ccccc2)N1c1ccccc1 (stereo not given)
inactive: outcome [1] | Potency [2] | activity change, negative = inhibition [3, 20] -0.885% and -5.88% | Potency [4] > 20.6 µM | Potency [5] > 20.6 µM | Potency [6]

COc1cc(C(=O)NCc2ccc(OCCN(C)C)cc2)cc(OC)c1OC
inactive: outcome [1] | Potency [2] | activity change, negative = inhibition [3, 20] -15.8% | Potency [4] > 20.6 µM | Potency [5] > 20.6 µM

CN(C)CCC[C@@]1(c2ccc(F)cc2)OCc2cc(C#N)ccc21
inactive: outcome [1] | Potency [2] | Potency [4] > 46 µM | Potency [5] > 46 µM

CCN(CC)CCNc1ccc(CO)c2sc3ccccc3c(=O)c12
active: Potency [2] 0.126 µM
inactive: outcome [1] | activity change, negative = inhibition [3, 20] -29.8% | Potency [4] > 20.6 µM | Potency [5] > 20.6 µM

NS(=O)(=O)Cc1noc2ccccc12
inactive: outcome [1] | Potency [2] | activity change, negative = inhibition [3, 20] -5.42% [at 38 µM] | Potency [4] > 46 µM | Potency [5] > 46 µM

CC(C)(C)NC[C@H](O)COc1nsnc1N1CCOCC1
inactive: outcome [1] | activity change, negative = inhibition ([3]; at 17.2 µM (top of the series)) 1.16% and 3.92% | activity change, negative = inhibition ([3]; at 38 µM (top of the series)) -1.27% | outcome [7] | Potency [4] > 46 µM and > 20.6 µM | Potency [5] > 46 µM and > 20.6 µM | Potency [6]

Nc1ccc(C(=O)NCC(=O)O)cc1
inactive: outcome [1] | Potency [2] | activity change, negative = inhibition [3, 20] 3.72% | Potency [4] > 20.6 µM | Potency [5] > 20.6 µM

COc1ccc(C(=O)c2ccccc2)c(O)c1
active: Potency [2] 1.58 µM
inactive: outcome [1] | Potency [8] > 92 µM | Potency [9] > 92 µM | Potency [10] > 92 µM | Potency [11] > 92 µM | Potency [12] > 92 µM | activity change, negative = inhibition [3, 20] -6.2% | outcome [7] | Potency [4] > 20.6 µM | Potency [5] > 20.6 µM | Potency [13] | activity change, negative = cytotoxicity [14] -13.4% | outcome [15] | Potency [16] | viability change, negative = cytotoxic [17] -8.89% | outcome [18] | outcome [19]

CC(=O)O[C@]1(C(C)=O)CC[C@H]2[C@@H]3C=C(Cl)C4=CC(=O)CC[C@]4(C)[C@H]3CC[C@@]21C
inactive: outcome [1] | activity change, negative = inhibition [3, 20] -29%

CC(O)Cn1cnc2c1c(=O)n(C)c(=O)n2C (stereo not given)
inactive: outcome [1] | activity change, negative = inhibition [3, 20] 10.8%

CCN(CC)CCNC(=O)c1cc(Br)c(N)cc1OC
active: Potency [2] 10 µM
inactive: outcome [1]

COc1ccc(C(Cl)=C(c2ccc(OC)cc2)c2ccc(OC)cc2)cc1
inactive: outcome [1] | Potency [2] | Potency [8] > 92 µM | Potency [10] > 92 µM | Potency [11] > 92 µM | Potency [12] > 92 µM | outcome [7] | Potency [4] > 20.6 µM | Potency [5] > 20.6 µM | Potency [6] | Potency [13] | activity change, negative = cytotoxicity [14] -7.28% | outcome [15] | viability change, negative = cytotoxic [17] -10.7% | outcome [18] | outcome [19]

CC(=O)OCC(=O)[C@H]1CC[C@H]2[C@@H]3CCC4=CC(=O)CC[C@]4(C)[C@H]3CC[C@]12C
inactive: outcome [1]

CC(C)(C)NC[C@H](O)COc1cccc2c1CCCC2=O
inactive: outcome [1] | Potency [2] | activity change, negative = inhibition [3, 20] -6.3% and -2.31% | Potency [4] > 20.6 µM | Potency [5] > 20.6 µM

CN=C(N)NCCC[C@H](N)C(=O)O
inactive: outcome [1] | activity change, negative = inhibition [3, 20] -7.03% [at 38 µM]

N=C(N)N1CCc2ccccc2C1
inactive: outcome [1] | Potency [2] | activity change, negative = inhibition [3, 20] -7.74% | outcome [7] | Potency [4] > 20.6 µM | Potency [5] > 20.6 µM

CCCc1ncc(C[n+]2ccccc2C)c(N)n1
inactive: outcome [1] | Potency [2] | activity change, negative = inhibition [3, 20] -11.4% | Potency [4] > 20.6 µM | Potency [5] > 20.6 µM

C[N+]12CCC(CC1)C(OC(=O)C(O)(c1ccccc1)c1ccccc1)C2 (stereo not given)
inactive: outcome [1] | outcome [7] | Potency [4] > 20.6 µM
active: activity change, negative = inhibition [3, 20] -83.7%
